# In PubChem BioAssay (NCATS):
# Records with an inconclusive call do not appear. Calls of active or inactive are those of the source. Calls come from the whole dose curve; as a rule, active = well fitted cell-killing curve with a large enough effect; inconclusive = small, poorly fitted or top-dose-only effect; inactive = no such curve, though single readings can be large or run the other way.
# Assay: qHTS of pediatric cancer cell lines to identify multiple opportunities for drug repurposing: Primary screen for SK-N-MC cells (AID 1347093)
# Conditions: SK-N-MC viability, CellTiter-Glo luminescence, 48 h; series mostly up to 46 µM; activity change, negative = cytotoxic: at the top concentration
# Excerpt: Drug repurposing or repositioning has been offered as a strategy for drug development in oncology programs. This approach has special potential for childhood cancers and other rare or orphan diseases, where the expected return on new drug development has been a disincentive to pharmaceuticals.
# In this project we exploit the poly-pharmacology of drugs to discover new indications via phenotypic screening of a panel of 19 well-characterized cell lines derived from solid tumors seen in children and adolescents. The goal is to identify approved drugs with previously unrecognized anticancer properties that has the potential to reveal new mechanisms and biological processes involved in carcinogenesis or drug resistance. We employed a titration-based paradigm (quantitative high-throughput screening or qHTS), where all compounds were tested at multiple concentrations for their effect on cell viability. Concentration-response curves (CRCs) were derived directly from the primary screen, and both potency and efficacy values were used to identify compounds with robust bioactivity profiles. We screened the NIH Chemical Genomics Center (NCGC) Pharmaceutical Collection (NPC) and Mechanism Interrogation Plate (MIPE) small molecule collections of approved and investigational compounds against these cell lines; and measured metabolically active cells after 48 hours of compound treatment as a proxy for cell viability.
# Assay Submitter: Nathalia J. Martinez, National Center for Advancing Translational Sciences, National Institutes of Health, Rockville, MD, USA; email: natalia.martinez@nih.gov
# [1] Shen, M et al. Quantitative high-throughput phenotypic screening of pediatric cancer cell lines identifies multiple opportunities for drug repurposing. Oncotarget 2017 Dec 19;9(4):4758-4772. PMID 29435139.
# The cells were obtained from University of North Carolina (UNC), Pediatric Preclinical Testing Program (PPT), and Coriell Institute (CI).
# qHTS cell viability assay:
# Cells were assayed in growth media at a density of 500-1,000 cells/well. Five microliters of cells were dispensed into 1,536-well, white, solid-bottom, TC-treated plates (Greiner Bio One) using a multidrop dispenser and incubated at 37 degrees C, 5% CO2, under a humidified atmosphere for 5 hours. Twenty-three nanoliters of compounds and controls (neutral control DMSO or positive control bortezomib at final concentration of 2.3 µM) were subsequently transferred by Kalypsys pintool. For primary screens, the MIPE collection was tested at 11-point dilutions (final concentrations range from 0.78 nM to 46 µM) and the NPC collection at 8-point dilutions (final concentrations range from 0.59nM to 46 µM). Compounds tested in follow-up screens were assayed at 11-point dilutions. Cells were incubated for 48 hours, followed by addition of 3 uL of CellTiter-Glo (Promega). After a 15 min incubation at room temperature, samples were analyzed for luminescence intensity using a ViewLux High-throughput CCD imager equipped with clear filters.
# Potency is the fitted concentration of half-maximal effect.
SMILES,"activity change, negative = cytotoxic",Potency
CC(C)(C)NC[C@H](O)COc1nsnc1N1CCOCC1,-12.2% (inactive),–
CCN(CC)CCNC(=O)c1cc(Br)c(N)cc1OC,-14.6% (inactive),–
C#C[C@]1(O)CC[C@H]2[C@@H]3CCc4cc(OC)ccc4[C@H]3CC[C@@]21C,13.2% (inactive),–
Nc1nc(-c2ccccc2)c(Br)c(=O)[nH]1,-25.8% (inactive),–
O=C(O)c1ccc(S(=O)(=O)N(Cl)Cl)cc1,-13.4% (inactive),–
CN1CCC(OC(c2ccccc2)c2ccccc2)CC1,-0.0856% (inactive),–
CCc1ccc(C(=O)C(C)CN2CCCCC2)cc1 (stereo not given),-12.4% (inactive),–
OC1C(O)C(O)C(O)C(O)C1O (stereo not given),-24.9% (inactive),–
CCCc1ncc(C[n+]2ccccc2C)c(N)n1,-17.4% (inactive),–
CN(C)CCOC(=O)C(c1ccccc1)C1(O)CCCC1 (stereo not given),15.3% (inactive),–
OCc1ccccn1,-1.35% (inactive),–
CC(C)(C)NCC(O)COc1cccc2c1C[C@H](O)[C@H](O)C2 (stereo not given in full),-5.27% (inactive),–
CCC(Cc1c(I)cc(I)c(N)c1I)C(=O)O (stereo not given),-8.85% (inactive),–
CCOCCn1c(N2CCCN(C)CC2)nc2ccccc21,-25% (inactive),–
CO[C@]12C[C@@H](COC(=O)c3cncc(Br)c3)CN(C)[C@@H]1Cc1cn(C)c3cccc2c13,7.6% (inactive),–
CC(CNC1CCCCC1)OC(=O)c1ccccc1 (stereo not given),-28.6% (inactive),–
CC(C)CCCC(C)N (stereo not given),-7.55% (inactive),–
CCCCCCCCCCCCCCCCO,-14.7% (inactive),–
Cc1cc2c(OCC(CNC(C)(C)C)OC(=O)c3ccccc3)cccc2[nH]1 (stereo not given),-12.8% (inactive),–
CN1CCC[C@@H]1CCO[C@](C)(c1ccccc1)c1ccc(Cl)cc1,–,29.9 µM (active)

SMILES,"activity change, negative = cytotoxic",Potency
COc1ccc(/C=N/NC(=O)c2ccncc2)cc1OC,15.1% (inactive),–
C[N+]12CCC(CC1)C(OC(=O)C(O)(c1ccccc1)c1ccccc1)C2 (stereo not given),-2.73% (inactive),–
CN(C)C(=O)Nc1ccc(Cl)c(Cl)c1,-55.5% (inactive),–
O=C(O)P(=O)(O)O,-0.122% (inactive),–
CCOC(=O)c1ccc(N)cc1,-29.1% (inactive),–
NCCNc1cccc2ccccc12,-24.6% (inactive),–
CCCCNc1ccc(C(=O)OCCOCCOCCOCCOCCOCCOCCOCCOCCOC)cc1,-2.94% (inactive),–
NCc1ccccc1Sc1ccccc1CO,-0.3% (inactive),–
NCCNC(=O)c1ccc(Cl)cn1,-18.8% (inactive),–
CC(C)=CCOc1ccc(/C=C/C(=O)c2ccc(OCC=C(C)C)cc2OCC(=O)O)cc1,–,21.1 µM (active)
CN(CCCN1c2ccccc2CCc2ccccc21)CC(=O)c1ccc(Cl)cc1,-21% (inactive),–
CC1(C)OC[C@@H]2O[C@@]3(C(=O)O)OC(C)(C)O[C@H]3[C@@H]2O1,-2.63% (inactive),–
CC[N+](C)(CC)CCOC(=O)C(O)(c1ccccc1)C1CCCCC1 (stereo not given),-17.3% (inactive),–
CC(=O)N[C@@H](CCC(=O)O)C(=O)O,-17.8% (inactive),–
C=C[C@H]1CN2CC[C@H]1C[C@H]2[C@H](O)c1ccnc2ccc(OC)cc12,-9.34% (inactive),–
C[N+]1(C)CCC(=C(c2ccccc2)c2ccccc2)CC1,-11.9% (inactive),–
CN1CCN(CCC(=O)N2c3ccccc3Sc3ccc(C(F)(F)F)cc32)CC1,–,29.9 µM (active)
CCN[C@@H]1C[C@H](N)[C@@H](OC2OC(CN)=CCC2N)[C@H](O)[C@H]1O[C@H]1OC[C@](C)(O)[C@H](NC)[C@H]1O (stereo not given in full),-24.4% [at 0.597 µM] (inactive),–
O=C(NC1CCN(CCc2c[nH]c3ccccc23)CC1)c1ccccc1,-7.13% (inactive),–
NC(=O)n1c(O)c(C(=O)c2cccs2)c2cc(Cl)ccc21,–,26.6 µM (active)
